This passage reports Potency and activity change, negative = cytotoxicity results from PubChem BioAssay (NCATS).

SMILES strings stand for the structures. Results filed as inconclusive are left out. A number with no mark means an inactive call. Activity calls are given as the source filed them. Calls come from the whole dose curve; as a rule, active = well fitted cell-killing curve with a large enough effect; inconclusive = small, poorly fitted or top-dose-only effect, or effect the other way; inactive = flat fitted curve, though single readings scatter.

What all share (assay): Primary qHTS to identify gynecologic anti-cancer compounds using libraries of approved drugs and bioactive compounds (AID 1345084); note: nearly all actives have a fitted effect of over 55% in size
The subject of assay [1] is C33A. Particulars: Gynecologic cancer cell panel viability, ATPlite luminescence, 48 h; series mostly up to 57.5 µM. In outline: (§1)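 Measured: luminescence after ATPlite addition (15 min, RT). Exposure: 48 h, 37 C, 5% CO2.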
A general note: Cellular ATP, detected with luciferase, serves as a proxy for viable cell number.

Assay [2] has as its system CAOV3. Conditions: Gynecologic cancer cell panel viability, ATPlite luminescence, 48 h; series mostly up to 57.5 µM. The essentials: as §1
The subject of assay [3] is CASKI. Conditions: Gynecologic cancer cell panel viability, ATPlite luminescence, 48 h; series mostly up to 57.5 µM. In outline:
as §1

Assay [4] concerns Es-2. Particulars: Gynecologic cancer cell panel viability, ATPlite luminescence, 48 h; series mostly up to 57.5 µM. The essentials: as §1
Assay [5] concerns HeLa. Particulars: Gynecologic cancer cell panel viability, ATPlite luminescence, 48 h; series mostly up to 57.5 µM. The essentials: as §1
Assay [6] relates to Hek293T. Particulars: Gynecologic cancer cell panel viability, ATPlite luminescence, 48 h, control line for the selectivity index; series mostly up to 57.5 µM. In outline:
as §1

In assay [7] the test system is JEG-3. Conditions: Gynecologic cancer cell panel viability, ATPlite luminescence, 48 h; series mostly up to 57.5 µM. In outline: as §1
Assay [8] deals with OV90. Conditions: Gynecologic cancer cell panel viability, ATPlite luminescence, 48 h; series mostly up to 57.5 µM. In outline: as §1
The test system of assay [9] is PA-1. Conditions: Gynecologic cancer cell panel viability, ATPlite luminescence, 48 h; series mostly up to 57.5 µM. The essentials: as §1
Assay [10] relates to Tov112D. Particulars: Gynecologic cancer cell panel viability, ATPlite luminescence, 48 h; series mostly up to 57.5 µM. In outline:
as §1

For assay [11], the system named is SKOV3. Particulars: Gynecologic cancer cell panel viability, ATPlite luminescence, 48 h; series mostly up to 57.5 µM. In outline: as §1
The subject of assay [12] is Tov-21-G. Particulars: Gynecologic cancer cell panel viability, ATPlite luminescence, 48 h; series mostly up to 57.5 µM. In outline:
as §1
% is set by controls: 0 for no effect and ±100 for the full control effect; potency is the fitted concentration of half-maximal effect.

Take `O=C(Nc1c(-c2cccs2)nc2ccccn12)c1ccc(Cl)cc1`: the Potency entry in assay [1], in [2], in assay [3], in assay [4], in assay [5] and in [6] was “inactive” throughout. The Potency result in assay [7], in assay [8], in assay [9] and in assay [10] was “inactive” throughout.
On to `CC1(C)CC[C@]2(C(=O)O)CC[C@]3(C)C(=CCC4[C@@]5(C)CC[C@H](O[C@@H]6O[C@H](C(=O)O)[C@@H](O[C@@H]7OC[C@@H](O)[C@H](O)[C@H]7O)[C@H](O)[C@H]6O)C(C)(C)C5CC[C@]43C)C2C1O` (some centres undefined), for which the Potency entry in [1], in assay [2], in [3], in assay [4], in assay [5] and in assay [6] was “inactive” throughout. Besides, the Potency entry in [7], in assay [8], in [11], in assay [12] and in [10] was “inactive” throughout.
As to `OC[C@@]1(O)CO[C@@H](OC[C@H]2O[C@@H](Oc3c[nH]c4ccccc34)[C@H](O)[C@@H](O)[C@@H]2O)[C@@H]1O`, the Potency result in assay [1], in assay [2], in assay [3], in assay [4], in assay [5] and in assay [6] was “inactive” throughout. Further, the Potency entry in assay [7], in assay [8], in assay [9], in assay [12] and in assay [10] was “inactive” in each case.
For the compound `COCCOc1cnc2ccn([C@H](C)c3nnc4c(F)cc(-c5cnn(C)c5)cn34)c(=O)c2c1`, the Potency entry in assay [1], in assay [2], in assay [3], in assay [4], in assay [5] and in assay [6] was “inactive” throughout. In addition, the Potency entry in assay [7], in assay [8], in assay [11], in assay [12] and in [10] was “inactive” throughout.
For `OC[C@H]1O[C@@H](O[C@H]2[C@H](OCCc3ccccc3)O[C@H](CO)[C@@H](O)[C@@H]2O)[C@H](O)[C@@H](O)[C@@H]1O`, the Potency entry in [1], in [2], in [3], in [4], in [5] and in [6] was “inactive” each time. The Potency result in assay [7], in [8], in assay [11], in [12] and in [10] was “inactive” in each case.
Regarding `C[C@@H]1CCC2C(C)(C)[C@H](O)CC[C@]2(C)[C@@]12Cc1c(O)cc3c(c1O2)CN([C@@H](CCC(=O)O)C(=O)O)C3=O` (some centres undefined), the Potency result in assay [1], in assay [2], in [3], in assay [4], in assay [5] and in [6] was “inactive” each time. Moreover, the Potency entry in assay [7], in [8], in assay [11], in assay [12] and in assay [10] was “inactive” in each case.
Take `CCC(O)C(C)C1CCC(C(C)C(=O)O)O1` (centres undefined): the Potency entry in [1], in assay [2], in [3], in [4], in [5] and in [6] was “inactive” in each case. The Potency entry in [7], in [8], in assay [9], in [12] and in [10] was “inactive” throughout.
Take `O=C1NC2CCc3nc4ccccc4c(=O)n3C2=Nc2ccccc21` (centres undefined): the Potency result in assay [1], in [2], in assay [3], in assay [4], in assay [5] and in assay [6] was “inactive” throughout. The Potency result in assay [7], in assay [8], in assay [11], in assay [12] and in assay [10] was “inactive” in each case.
As to `CC(C)c1cc2c(c(O)c1O)[C@@]13CCCC(C)(C)[C@@H]1[C@H](OC3=O)C2=O`, the Potency result in [1], in [2], in assay [3], in [4], in [5] and in assay [6] was “inactive” each time. Further, the Potency result in assay [7], in [8], in assay [11], in assay [12] and in assay [10] was “inactive” throughout.
`C/C1=C\CC[C@H](C)CCO[C@@H]2O[C@H](CO[C@@H]3OC[C@](O)(COC1=O)[C@H]3O)[C@@H](O)[C@H](O)[C@H]2O`: the Potency result in [1], in assay [2], in [3], in assay [4], in [5] and in [6] was “inactive” each time. Also, the Potency entry in [7], in assay [8], in [9], in assay [12] and in assay [10] was “inactive” throughout.
Turning to `Clc1cc2c(NC3CCCC3)nnc(-c3ccncc3)c2cc1Cl`, the Potency entry in [1], in assay [2], in assay [3], in [4], in assay [5] and in assay [6] was “inactive” in each case. The Potency result in assay [7], in [8], in assay [9], in [12] and in assay [10] was “inactive” in each case.
In the case of `Cc1ccc(S(=O)(=O)Nc2ccccc2N2CCCCC2)s1`, the Potency entry in assay [1], in assay [2], in assay [3], in [4], in assay [5] and in [6] was “inactive” throughout. Also, the Potency entry in assay [7], in assay [8], in assay [9], in assay [12] and in assay [10] was “inactive” in each case.
Regarding `C=C1CCC2C(C)(C)CCC[C@]2(C)[C@H]1C/C=C(\CO)C(=O)C(=O)O` (some centres undefined), the Potency entry in [1], in assay [2], in assay [3], in [4], in [5] and in [6] was “inactive” each time. Besides, the Potency entry in assay [7], in assay [8], in [11], in assay [12] and in [10] was “inactive” throughout.
For the compound `C[C@@H]1O[C@@H](O[C@H]2[C@H](O)[C@@H](O)[C@H](O[C@H]3[C@H](O[C@H]4CC[C@@]5(C)C(=CC[C@@H]6C5CC[C@]5(C)[C@@H]7[C@H](C[C@@H]65)O[C@]5(CC[C@@](C)(CO[C@@H]6O[C@H](CO)[C@@H](O)[C@H](O)[C@H]6O)O5)[C@H]7C)C4)O[C@H](CO)[C@@H](O)[C@@H]3O)O[C@@H]2CO)[C@H](O)[C@H](O)[C@H]1O` (some centres undefined), the activity change, negative = cytotoxicity in assay [1] is 1.06% [at 11.6 µM]; in assay [2], -9.22% [at 11.6 µM]; in assay [3] it was 21.1% [at 11.6 µM]; in [4], 3.9% [at 11.6 µM]; in assay [5], 6.34% [at 11.6 µM]; in assay [6], -9.56% [at 11.6 µM]. For the same compound, the activity change, negative = cytotoxicity in [7] is 4.71% [at 11.6 µM]; in assay [8], 5.27% [at 11.6 µM]; in assay [10], 13% [at 11.6 µM]. Besides, the Potency in assay [9] is 1780 nM (active).
Consider `Nc1nc2c(c(N3CCNCC3)n1)CCC1=C2[C@@H]2CCCC[C@@H]2O1`, for which the Potency entry in assay [1], in assay [2], in assay [3], in [4], in [5] and in assay [6] was “inactive” in each case. Moreover, the Potency entry in [7], in [8], in assay [11], in [12] and in assay [10] was “inactive” in each case.
For `C=CC1(C)CC(OC(=O)/C(C)=C\COC(C)=O)C(C(=C)C(=O)O)C(O)C1C(=C)CO` (centres undefined), the Potency entry in assay [1], in [2], in assay [3], in assay [4], in assay [5] and in assay [6] was “inactive” each time. Besides, the Potency entry in assay [7], in [8], in assay [9], in assay [12] and in assay [10] was “inactive” in each case.
